{"source": "the supplement of paper PMC6555819"}
{"tested_on": "RXRa homodimer (NR concentration 180 nM)", "assay": "PBM binding z-score (relative to random genomic background probes); higher = stronger binding; sequences stand for … in GC…GCGATTGACAGCGTAGAATGAAGG", "procedure,_shortened": "(§1)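 Custom Agilent 4×180K protein-binding microarrays carried double-stranded probes, each with a 34-nt variable region. These regions held direct-repeat seeds, single-nucleotide variants, half-site ablations and random human genomic background sequences. Ligand-free nuclear receptor dimers were incubated on the arrays for 1 h, antibodies against each partner (one per run) detected binding, and scanned fluorescence was regression-normalized. Binding z-scores take the random background probes as reference.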"}
{"sequence": "ACTAGTGGGTCAGCTGAGGTCACACACAATTCGG", "PBM binding z-score": 5.48}
{"sequence": "CCTTACGGGTCACTCAAGGTTATAGCATCGGAGT", "PBM binding z-score": 5.23}
{"sequence": "TCGAGTAGGTTACGGCGGCATTCAGGGATGAAGA", "PBM binding z-score": 0.642}
{"sequence": "ATATGTAGGTTAGAGTCATTCAGAAAGTAGGGAA", "PBM binding z-score": 0.703}
{"sequence": "CGAACGAGGTCAGAACAGGACAGTGAAGGATGAT", "PBM binding z-score": 4.37}
{"sequence": "CCTACTGGGCCATCAGGTGATTGATATCAACGTT", "PBM binding z-score": -0.272}
{"tested_on": "THRa:RXRa (NR concentration 90 nM, RXRa partner concentration 90 nM)", "assay": "PBM binding z-score (relative to random genomic background probes); higher = stronger binding; sequences stand for … in GC…GCGATTGACAGCGTAGAATGAAGG", "procedure,_shortened": "as §1"}
{"sequence": "CCGACTGGGTCAAAGGTTACCATACTCAGTACGA", "PBM binding z-score": 3.62}
{"sequence": "CCAGACAGGTGAAAGGTCACTCAGTCTGGTACGC", "PBM binding z-score": 3.75}
{"sequence": "CCTACTGTGCCATTCAGAGGTCATTGATCATATG", "PBM binding z-score": 3.38}
{"sequence": "AGTCAAAATTCACTAGGTAACGTAAGATTCAGCT", "PBM binding z-score": 0.806}
{"sequence": "GCTTACGGGTCAAAGGTTAAAGCATGAATAGAAT", "PBM binding z-score": 4}
{"sequence": "CCTACTGGGCCATTCAGAGGTTATTGATCATATG", "PBM binding z-score": 0.915}
{"sequence": "CCTAGTTGGTCAAGCTCACACACGCTATAGGTAC", "PBM binding z-score": 0.136}
{"sequence": "CCTTACGGGTCACTCCATGTTATAGCATCGGAGT", "PBM binding z-score": 2.84}
{"sequence": "TGAATGAAGTTAAAGATCAGGGAACGTGGCGTCG", "PBM binding z-score": -0.586}
{"sequence": "ACTAGCAGGTCAAGGGTCACTCAAGATTAGTCCG", "PBM binding z-score": 4.04}
{"sequence": "CCTACTGGGGCACGAAAGGTCATTGATTCAGTGA", "PBM binding z-score": 4.03}
{"tested_on": "THRa homodimer (NR concentration 90 nM)", "assay": "PBM binding z-score (relative to random genomic background probes); higher = stronger binding; sequences stand for … in GC…GCGATTGACAGCGTAGAATGAAGG", "procedure,_shortened": "as §1"}
{"sequence": "TCGAGTAGGTTACGGGGTCATTCAGGGATGAAGA", "PBM binding z-score": 2.5}
{"sequence": "CCGACTGGGTCAAAGGTTACCATACTCAGTACGA", "PBM binding z-score": 0.418}
{"sequence": "CGTCCAAGGTCAATGTTAGGTCAGTGAAAGCATT", "PBM binding z-score": 3.81}
{"sequence": "CAACCTAGGTCACGAAAGGTCAAAGTCGAATGAC", "PBM binding z-score": 2.77}
{"sequence": "CGTCAAAGTTCACCTAAGGTAACGTAAAGCACGC", "PBM binding z-score": 3.11}
{"sequence": "CCAGACAGGTGAAAGGTCACTCAGTCTGGTACGC", "PBM binding z-score": 1.02}
{"sequence": "TTACCAAGGTGACCTGAGGTCGTTGATCCAACTC", "PBM binding z-score": 3.94}
{"sequence": "CTCGAAAGGTCAGTTGAGGTGAGTATACGGATAA", "PBM binding z-score": 1.63}
{"sequence": "CGTCCAAGGTCAGAGAGGTCATTGAATGCCGAGT", "PBM binding z-score": 3.35}
{"sequence": "TAGCCTAGGTTATGCGGGCCAGTATAGTGTCGGC", "PBM binding z-score": -0.669}
{"sequence": "CCTACTGTGCCATTCAGAGGTCATTGATCATATG", "PBM binding z-score": 2.43}
{"sequence": "CAAACTAGGTCAAAGGTCAAAGTAGAGCCAACCA", "PBM binding z-score": 1.79}
{"sequence": "CCGAGTAGGTTACGTGGGGGCATTCAGTGCGAAT", "PBM binding z-score": 1.09}
{"sequence": "TTACCAAGGTCAGCTGAGGTCGTTGATCCAACTC", "PBM binding z-score": 3.51}
{"sequence": "AGTCAAAATTCACTAGGTAACGTAAGATTCAGCT", "PBM binding z-score": 0.608}
{"sequence": "GCATATAGGTAATTCAAGGTGAAAGTCCGATTGT", "PBM binding z-score": 1.67}
{"sequence": "GATACAGGGTGAGCTAGAGGCCAGAGTATGGAAA", "PBM binding z-score": -0.562}
{"sequence": "CCTAGCAGGCCAATCGGGGTCACTCAAGGCTTGA", "PBM binding z-score": 2.35}
{"sequence": "ACTAGGTGGTCAGCTGAGGTCACACACAATTCGG", "PBM binding z-score": 5.08}
{"sequence": "GCTTACGGGTCAAAGGTTAAAGCATGAATAGAAT", "PBM binding z-score": -0.111}
{"sequence": "TCTAGTAGGTCACGGAGGTCACACACGACGGGTA", "PBM binding z-score": 3.15}
{"sequence": "CCTACTGGGCCATTCAGAGGTTATTGATCATATG", "PBM binding z-score": 0.14}
{"sequence": "CCTACTGGGCCACGTAAGGTCATTGATTCAGTGA", "PBM binding z-score": 4.46}
{"sequence": "ACTAGTAGGTCAGCTGAGGTCACACACAATTCGG", "PBM binding z-score": 5.63}
{"sequence": "CCTAGTTGGTCAAGCTCACACACGCTATAGGTAC", "PBM binding z-score": 0.545}
{"sequence": "CCTTACGGGTCACTCCATGTTATAGCATCGGAGT", "PBM binding z-score": -0.286}
{"sequence": "CCGAGTAGGTTACGAGGAGGCATTCAGTGCGAAT", "PBM binding z-score": -0.82}
{"sequence": "TGAATGAAGTTAAAGATCAGGGAACGTGGCGTCG", "PBM binding z-score": -1.06}
{"sequence": "CGTCCAAGGTCAAAGGTCAGGGAAGAGATGACGG", "PBM binding z-score": 2.92}
{"sequence": "CCGAGTAGGTTACGAGGCGGCATTCAGTGCGAAT", "PBM binding z-score": -0.252}
{"sequence": "CAAACTAGGTCACCGTAAGGTCAAAGTCCGCATG", "PBM binding z-score": 5.45}
{"sequence": "ACTAGCAGGTCAAGGGTCACTCAAGATTAGTCCG", "PBM binding z-score": 1.42}
{"sequence": "ACTAGTGGGTCAGCTGAGGTCACACACAATTCGG", "PBM binding z-score": 4.71}
{"sequence": "CCTTACGGGTCACTCAAGGTTATAGCATCGGAGT", "PBM binding z-score": 1.01}
{"sequence": "TCGAGTAGGTTACGGCGGCATTCAGGGATGAAGA", "PBM binding z-score": -0.386}
{"sequence": "ATATGTAGGTTAGAGTCATTCAGAAAGTAGGGAA", "PBM binding z-score": 0.254}
{"sequence": "CGAACGAGGTCAGAACAGGACAGTGAAGGATGAT", "PBM binding z-score": 1.37}
{"sequence": "CCTACTGGGGCACGAAAGGTCATTGATTCAGTGA", "PBM binding z-score": 0.632}
{"sequence": "CCTACTGGGCCATCAGGTGATTGATATCAACGTT", "PBM binding z-score": 0.389}
{"tested_on": "VDR:RXRa (NR concentration 270 nM, RXRa partner concentration 90 nM)", "assay": "PBM binding z-score (relative to random genomic background probes); higher = stronger binding; sequences stand for … in GC…GCGATTGACAGCGTAGAATGAAGG", "procedure,_shortened": "as §1"}
{"sequence": "CCGACTGGGTCAAAGGTTACCATACTCAGTACGA", "PBM binding z-score": 4.41}
{"sequence": "CCAGACAGGTGAAAGGTCACTCAGTCTGGTACGC", "PBM binding z-score": 5.03}
{"sequence": "CCTACTGTGCCATTCAGAGGTCATTGATCATATG", "PBM binding z-score": 4.25}
{"sequence": "AGTCAAAATTCACTAGGTAACGTAAGATTCAGCT", "PBM binding z-score": 0.0665}
{"sequence": "GCTTACGGGTCAAAGGTTAAAGCATGAATAGAAT", "PBM binding z-score": 5.38}
{"sequence": "CCTACTGGGCCATTCAGAGGTTATTGATCATATG", "PBM binding z-score": 0.462}
{"sequence": "CCTAGTTGGTCAAGCTCACACACGCTATAGGTAC", "PBM binding z-score": 0.609}
{"sequence": "CCTTACGGGTCACTCCATGTTATAGCATCGGAGT", "PBM binding z-score": 3.02}
{"sequence": "TGAATGAAGTTAAAGATCAGGGAACGTGGCGTCG", "PBM binding z-score": -0.41}
{"sequence": "ACTAGCAGGTCAAGGGTCACTCAAGATTAGTCCG", "PBM binding z-score": 5.4}
{"sequence": "CCTACTGGGGCACGAAAGGTCATTGATTCAGTGA", "PBM binding z-score": 4.61}
